{"source": "PubChem BioAssay AID1159580", "about": "(chemical genetic matrix, 2015)", "assay": "chemical genetic growth profiling, strain panel (AID 1159580);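 also: tested at 20 µM; growth read once vehicle control cultures reached saturation at 30 °C; 1 = growth at the plate median or of vehicle wells; lower values mean less growth of the strain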", "conditions": "S. cerevisiae deletion strains, growth OD", "note": "Where “and” joins values, the source holds several entries; their conditions need not be identical. Equal values may be shown once. The whole screen tested about 5,500 compounds, of which about 2,000 (36%) were called active. About 18% were inconclusive and are not listed. Some of the results follow. A number with no mark means an inactive call. Rule as the data show it: active = normalized growth mostly below about 0.91 (no sharp cut-off); inconclusive = no clear call, values can overlap the other calls; inactive = mostly above about 0.92."}
{"smiles": "CCCSc1ccc2nc(NC(=O)OC)[nH]c2c1", "values": [{"measurement": "normalized growth", "setting": "locus YAL013W, strain DEP1, hits give low values", "value": 0.995}, {"measurement": "normalized growth", "setting": "locus YAL021C, strain ccr4, hits give low values", "value": 1.01}, {"measurement": "normalized growth", "setting": "locus YAL026C, strain drs2, hits give low values", "value": 1.01}, {"measurement": "normalized growth", "setting": "locus YAL030W, strain snc1, hits give low values", "value": 1}, {"measurement": "normalized growth", "setting": "locus YBL061C, strain skt5, hits give low values", "value": 1.01}, {"measurement": "normalized growth", "setting": "locus YBR009C, strain hhf1, hits give low values", "value": 1.01}, {"measurement": "normalized growth", "setting": "locus YBR021W, strain FUR4, hits give low values", "value": "1.2 [resistant] (active)"}, {"measurement": "normalized growth", "setting": "locus YBR023C, strain chs3, hits give low values", "value": 1.01}, {"measurement": "normalized growth", "setting": "locus YBR171W, strain sec66, hits give low values", "value": 1.02}, {"measurement": "normalized growth", "setting": "locus YBR229C, strain ROT2, hits give low values", "value": 0.992}, {"measurement": "normalized growth", "setting": "locus YBR231C, strain swc5, hits give low values", "value": 0.922}, {"measurement": "normalized growth", "setting": "locus YBR279W, strain paf1, hits give low values", "value": 1.01}, {"measurement": "normalized growth", "setting": "locus YCL011C, strain gbp2, hits give low values", "value": 1.01}, {"measurement": "normalized growth", "setting": "locus YCL016C, strain dcc1, hits give low values", "value": 1.01}, {"measurement": "normalized growth", "setting": "locus YCL029C, strain bik1, hits give low values", "value": "0.82 (active)"}, {"measurement": "normalized growth", "setting": "locus YCL061C, strain MRC1, hits give low values", "value": 1.01}, {"measurement": "normalized growth", "setting": "locus YCL069W, strain vba3, hits give low values", "value": 1.01}, {"measurement": "normalized growth", "setting": "locus YCR088W, strain abp1, hits give low values", "value": 1.01}, {"measurement": "normalized growth", "setting": "locus YDL005C, strain med2, hits give low values", "value": 1.03}, {"measurement": "normalized growth", "setting": "locus YDL035C, strain GPR1, hits give low values", "value": 0.99}, {"measurement": "normalized growth", "setting": "locus YDL040C, strain nat1, hits give low values", "value": 1.01}, {"measurement": "normalized growth", "setting": "locus YDL074C, strain BRE1, hits give low values", "value": 0.866}, {"measurement": "normalized growth", "setting": "locus YDL101C, strain DUN1, hits give low values", "value": 0.993}, {"measurement": "normalized growth", "setting": "locus YDL134C, strain PPH21, hits give low values", "value": 1.01}, {"measurement": "normalized growth", "setting": "locus YDL185W, strain tfp1, hits give low values", "value": 0.93}, {"measurement": "normalized growth", "setting": "locus YDL192W, strain arf1, hits give low values", "value": 0.971}, {"measurement": "normalized growth", "setting": "locus YDR001C, strain nth1, hits give low values", "value": 1.01}, {"measurement": "normalized growth", "setting": "locus YDR069C, strain doa4, hits give low values", "value": 0.998}, {"measurement": "normalized growth", "setting": "locus YDR101C, strain arx1, hits give low values", "value": 0.961}, {"measurement": "normalized growth", "setting": "locus YDR137W, strain rgp1, hits give low values", "value": 0.862}, {"measurement": "normalized growth", "setting": "locus YDR150W, strain NUM1, hits give low values", "value": 0.977}, {"measurement": "normalized growth", "setting": "locus YDR159W, strain sac3, hits give low values", "value": 1.04}, {"measurement": "normalized growth", "setting": "locus YDR162C, strain NBP2, hits give low values", "value": 0.993}, {"measurement": "normalized growth", "setting": "locus YDR195W, strain ref2", "value": "1.15 [resistant] (active)"}, {"measurement": "normalized growth", "setting": "locus YDR297W, strain sur2, hits give low values", "value": 1.01}, {"measurement": "normalized growth", "setting": "locus YDR318W, strain mcm21, hits give low values", "value": 0.956}, {"measurement": "normalized growth", "setting": "locus YDR334W, strain swr1, hits give low values", "value": 0.962}, {"measurement": "normalized growth", "setting": "locus YDR335W, strain msn5, hits give low values", "value": 1.02}, {"measurement": "normalized growth", "setting": "locus YDR388W, hits give low values", "value": 0.969}, {"measurement": "normalized growth", "setting": "locus YDR392W, strain spt3, hits give low values", "value": 0.967}, {"measurement": "normalized growth", "setting": "locus YDR502C, strain sam2, hits give low values", "value": 0.966}, {"measurement": "normalized growth", "setting": "locus YEL003W, strain gim4, hits give low values", "value": "0.446 (active)"}, {"measurement": "normalized growth", "setting": "locus YEL037C, strain rad23, hits give low values", "value": 1}, {"measurement": "normalized growth", "setting": "locus YEL061C, strain CIN8 (second series), hits give low values", "value": 1.01}, {"measurement": "normalized growth", "setting": "locus YEL061C, strain CIN8, hits give low values", "value": 0.997}, {"measurement": "normalized growth", "setting": "locus YER015W, strain faa2, hits give low values", "value": 1}, {"measurement": "normalized growth", "setting": "locus YER016W, strain bim1, hits give low values", "value": 1.01}, {"measurement": "normalized growth", "setting": "locus YER110C, hits give low values", "value": 0.976}, {"measurement": "normalized growth", "setting": "locus YER111C, strain swi4, hits give low values", "value": 1.02}, {"measurement": "normalized growth", "setting": "locus YER155C, strain BEM2 (second series), hits give low values", "value": 0.999}, {"measurement": "normalized growth", "setting": "locus YER155C, strain BEM2, hits give low values", "value": 0.991}, {"measurement": "normalized growth", "setting": "locus YER167W, strain BCK2, hits give low values", "value": 0.988}, {"measurement": "normalized growth", "setting": "locus YFR010W, strain ubp6, hits give low values", "value": 1.02}, {"measurement": "normalized growth", "setting": "locus YGL078C, strain dbp3, hits give low values", "value": 0.955}, {"measurement": "normalized growth", "setting": "locus YGL086W, strain mad1, hits give low values", "value": 0.974}, {"measurement": "normalized growth", "setting": "locus YGL167C, strain pmr1, hits give low values", "value": 1.02}, {"measurement": "normalized growth", "setting": "locus YGL173C, strain kem1, hits give low values", "value": 1.02}, {"measurement": "normalized growth", "setting": "locus YGL227W, strain vid30, hits give low values", "value": 1}, {"measurement": "normalized growth", "setting": "locus YGL240W, strain doc1, hits give low values", "value": 1.01}, {"measurement": "normalized growth", "setting": "locus YGL248W, strain PDE1, hits give low values", "value": 0.996}, {"measurement": "normalized growth", "setting": "locus YGL253W, strain hxk2, hits give low values", "value": 1.01}, {"measurement": "normalized growth", "setting": "locus YGR078C, strain PAC10, hits give low values", "value": "0.11 (active)"}, {"measurement": "normalized growth", "setting": "locus YGR135W, strain pre9, hits give low values", "value": 0.944}, {"measurement": "normalized growth", "setting": "locus YGR229C, strain SMI1, hits give low values", "value": 0.968}, {"measurement": "normalized growth", "setting": "locus YGR252W, strain gcn5, hits give low values", "value": 1.16}, {"measurement": "normalized growth", "setting": "locus YHR013C, strain ard1, hits give low values", "value": 1.01}, {"measurement": "normalized growth", "setting": "locus YHR027C, strain rpn1, hits give low values", "value": 1.01}, {"measurement": "normalized growth", "setting": "locus YHR030C, strain SLT2, hits give low values", "value": "0.99 and 0.897"}, {"measurement": "normalized growth", "setting": "locus YHR079C, strain IRE1 (second series), hits give low values", "value": 0.942}, {"measurement": "normalized growth", "setting": "locus YHR079C, strain IRE1, hits give low values", "value": 0.933}, {"measurement": "normalized growth", "setting": "locus YHR094C, strain hxt1, hits give low values", "value": 0.965}, {"measurement": "normalized growth", "setting": "locus YHR129C, strain ARP1, hits give low values", "value": 0.983}, {"measurement": "normalized growth", "setting": "locus YHR142W, strain chs7, hits give low values", "value": 1.01}, {"measurement": "normalized growth", "setting": "locus YHR200W, strain rpn10, hits give low values", "value": 0.951}, {"measurement": "normalized growth", "setting": "locus YIL066C, strain RNR3, hits give low values", "value": 0.98}, {"measurement": "normalized growth", "setting": "locus YIL073C, strain SPO22, hits give low values", "value": 0.894}, {"measurement": "normalized growth", "setting": "locus YIL125W, strain kgd1, hits give low values", "value": 0.98}, {"measurement": "normalized growth", "setting": "locus YIR030C, strain dcg1, hits give low values", "value": 0.983}, {"measurement": "normalized growth", "setting": "locus YJL092W, strain hpr5, hits give low values", "value": 1}, {"measurement": "normalized growth", "setting": "locus YJL095W, strain BCK1 (second series), hits give low values", "value": 1.01}, {"measurement": "normalized growth", "setting": "locus YJL095W, strain BCK1, hits give low values", "value": "0.95 and 0.922"}, {"measurement": "normalized growth", "setting": "locus YJL115W, strain asf1, hits give low values", "value": 1.02}, {"measurement": "normalized growth", "setting": "locus YJL129C, strain trk1, hits give low values", "value": 1.01}, {"measurement": "normalized growth", "setting": "locus YJL134W, strain LCB3, hits give low values", "value": 0.992}, {"measurement": "normalized growth", "setting": "locus YJL154C, strain vps35, hits give low values", "value": 1}, {"measurement": "normalized growth", "setting": "locus YJL164C, strain tpk1, hits give low values", "value": 1.01}, {"measurement": "normalized growth", "setting": "locus YJL166W, strain qcr8, hits give low values", "value": 1}, {"measurement": "normalized growth", "setting": "locus YJL168C, strain set2, hits give low values", "value": 0.969}, {"measurement": "normalized growth", "setting": "locus YJL187C, strain SWE1 (second series), hits give low values", "value": 0.963}, {"measurement": "normalized growth", "setting": "locus YJL187C, strain SWE1, hits give low values", "value": 1}, {"measurement": "normalized growth", "setting": "locus YJR043C, strain POL32, hits give low values", "value": 0.967}, {"measurement": "normalized growth", "setting": "locus YJR066W, strain TOR1, hits give low values", "value": 0.909}]}
